Drawing on PubChem BioAssay (NCATS), this text covers Potency, outcome and activity change, negative = inhibition for 16 compounds.

Test [1] in a line: Cell Viability - BJ (AID 421; calls by dose curve;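 note: potency is the fitted concentration of half-maximal effect; cells exposed to compound for 40 hours at 37 °C before readout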). The following applies: BJ fibroblast viability, qHTS. The essentials: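 Cytotoxicity in human BJ foreskin fibroblasts is scored as loss of cellular ATP after a 40-hour exposure, measured by luciferase luminescence. Controls are DMSO and 100 uM tamoxifen.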
Background: qHTS replaces the single test concentration by a dilution series.

Test [2] in a line: Cell Viability - Jurkat (AID 426;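 active = dose-dependent loss of cell ATP signal giving a full or clear fitted curve, ranked by lower potency value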;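 note: potency is the fitted concentration of half-maximal effect; cells exposed to compound for 40 hours at 37 °C before ATP read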). The following applies: qHTS. The essentials:
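Luminescent ATP read-out (CellTiter-Glo, 20 min at room temperature) after 40 hr compound exposure at 37 °C of Jurkat E6-1 cells, 5000/well. Decreased ATP taken as cytotoxicity; AC50 from standard Hill equation.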

Test [3] is described as follows: Cell Viability - Hek293 (AID 427;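 active = compounds whose dose-response curve shows a full or clear partial loss of cell viability, called from curve shape rather than a numeric limit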;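 note: potency is the fitted concentration of half-maximal effect; cells exposed to compound for 40 hours at 37 °C before reading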). To be noted: qHTS. A digest of the protocol: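 qHTS, human embryonic kidney (adenovirus-transformed) cells; 40 hr cpd, 37 °C; CellTiter-Glo ATP luminescence. Norm: DMSO = 0, 100 uM tamoxifen = 100% inhibition. Hill-fit AC50.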
The nature of test [4]: Cell Viability - HepG2 (AID 433; calls by dose curve;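 note: potency is the fitted concentration of half-maximal effect; potency for ATP loss meaning cytotoxicity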). The following applies: qHTS. A digest of the protocol:
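HepG2 hepatocellular carcinoma cells (1500/well) were treated with compounds for 40 h at 37 °C in complete medium; intracellular ATP was read by CellTiter-Glo luminescence. Data were normalized to DMSO and 100 uM tamoxifen, and AC50 came from Hill fits.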

A short description of test [5]: Cell Viability - MRC5 (AID 434; calls by dose curve;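 note: potency is the fitted concentration of half-maximal effect; potency reflects cytotoxicity seen as loss of intracellular ATP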). To be noted: MRC5 lung fibroblast viability, qHTS. A digest of the protocol:
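AC50 values come from Hill-equation fits of intracellular ATP loss, measured by CellTiter-Glo luminescence. Normal lung fibroblasts (MRC5) had 40 hr compound treatment at 37 C, normalized between DMSO and 100 uM tamoxifen.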

Test [6] can be described thus: Cell Viability - SK-N-SH (AID 435; calls by dose curve;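 note: potency is the fitted concentration of half-maximal effect; compound exposure lasted 40 h at 37 °C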). To be noted: SK-N-SH neuroblastoma cell viability qHTS. A digest of the protocol: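 SK-N-SH human neuroblastoma cells (1500/well) were exposed to compounds in complete medium for 40 h at 37 °C, and intracellular ATP was then measured by CellTiter-Glo luminescence. AC50 was taken from Hill fits, normalized to DMSO and 100 uM tamoxifen.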

Test [7] addresses Cytochrome P450 1A2 (Homo sapiens) (UniProt P05177). The test is described as follows: p450-cyp1a2 (AID 410; calls by dose curve; note: potency is the fitted concentration of half-maximal effect;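 for activity change, negative = inhibition: -100% = full effect of reference inhibitor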). The following applies: recombinant CYP1A2, luciferin-ME demethylation, luminescence; series mostly up to 25.6 µM. The essentials: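 20nM CYP1A2, 100uM Luciferin-ME (=Km), 100mM KPO4; cpd 10 min RT; +NADPH regen, 60 min RT; stop/detect 20 min; luminescence. Normalized to furafylline 57 uM = full inhibition.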

A short description of test [8]: AP1 Signaling Pathway (AID 357).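 Note: ME-180 reporter cells stimulated with EGF at its EC50 level; % is set by controls: 0 for no effect and ±100 for the full control effect.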 The following applies: ME-180 AP-1-bla reporter, EGF-induced, beta-lactamase ratio, 5 h; series mostly up to 17.2 µM. The essentials: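 Beta-lactamase reporter under AP-1 response element, ME-180 background. Stimulus: EC50 EGF. Compound exposure 5 h, 37 °C. Detection: CCF4, 2.5 h RT, 460/530 nm. Values: AC50 from titration.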
Test [9] in a line: NFAT Signaling Pathway (AID 444).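 Note: carbachol stimulus at about its EC50 of 1 µM final; % is set by controls: 0 for no effect and ±100 for the full control effect.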 The following applies: Jurkat NFAT-bla M1, carbachol, beta-lactamase ratio, 5 h. A digest of the protocol:
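Read-out: CCF4 FRET ratio (460 nm/530 nm) after 1 h RT dye loading, used for %activity and AC50 from titration series. Cells: Jurkat NFAT-β-lactamase/M1 line, treated with compound plus 1 uM carbachol for 5 h, 37 °C.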

Test [10] can be described thus: Stat Signaling Pathway (AID 446).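 Note: ME-180 cervical cancer cells given 40 pM IL-6 alongside compound; SIE-controlled beta-lactamase reporter measured as 460/530 nm FRET emission ratio; % is set by controls: 0 for no effect and ±100 for the full control effect.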 The following applies: ME-180 (cervical carcinoma) SIE beta-lactamase reporter, IL-6 stimulated, 5 h; series mostly up to 17.2 µM. The essentials: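 Emission at 460 and 530 nm (excitation 405 nm) reports SIE-controlled beta-lactamase in ME-180 cells. Cells received compound with 40 pM IL-6 for 5 hrs at 37 C; data scaled between 300 pM IL-6 and 125 nM JAK-inhibitor controls.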

“And” between values parts separate entries of the source, which are not always exact repeats. Identical values can stand only once. Results filed as inconclusive are left out. More than one record can exist for a structure, and the calls need not agree. The source made the active and inactive calls. Unless noted, calls come from the whole dose curve; as a rule, active = well fitted curve in either direction with a large enough effect (not every such curve was filed as active); inconclusive = small, poorly fitted or top-dose-only effect, or another doubt; inactive = flat fitted curve, though single readings scatter.

Sequence of Cytochrome P450 1A2 (Homo sapiens) (P05177 whole entry, looked up): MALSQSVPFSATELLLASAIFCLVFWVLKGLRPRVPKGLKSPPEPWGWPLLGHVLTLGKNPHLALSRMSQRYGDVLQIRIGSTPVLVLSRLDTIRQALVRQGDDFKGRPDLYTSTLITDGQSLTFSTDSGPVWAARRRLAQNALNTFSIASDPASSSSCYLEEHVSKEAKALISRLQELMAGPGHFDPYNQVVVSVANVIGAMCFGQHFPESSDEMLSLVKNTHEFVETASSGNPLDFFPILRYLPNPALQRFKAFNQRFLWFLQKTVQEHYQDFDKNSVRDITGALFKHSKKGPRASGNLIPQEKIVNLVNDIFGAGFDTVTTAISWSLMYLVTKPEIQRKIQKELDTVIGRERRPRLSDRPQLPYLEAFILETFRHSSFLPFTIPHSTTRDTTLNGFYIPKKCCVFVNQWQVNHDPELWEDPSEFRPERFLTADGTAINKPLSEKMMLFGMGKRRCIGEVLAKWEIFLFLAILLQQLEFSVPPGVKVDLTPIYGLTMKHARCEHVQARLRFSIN

Take `COP(=O)(OC)OC=C(Cl)Cl`: the Potency is > 92 µM (inactive) in test [1]; > 92 µM (inactive) in [2]; > 92 µM (inactive) in [3]; > 92 µM (inactive) in test [4]; 30.9 µM (active) and > 92 µM (inactive) in test [5]; > 92 µM (inactive) in test [6].
As to `Oc1ccc2[nH]cc(CCCCN3CC=C(c4ccccc4)CC3)c2c1`, the Potency in [7] is 31.6 µM (active).
Consider `C[C@H](N)[C@H](O)c1ccc(O)c(O)c1`, for which the result in [8] and in test [10] was inactive. In addition, the Potency entry in test [7] is “inactive”. Also, the activity change, negative = inhibition is -6.73% (inactive) in [9] (at 17.2 µM (top of the series)) and 1.06% (inactive) in test [9] (at 38 µM (top of the series)).
In the case of `COC(=O)C1=CCCN(C)C1`, the result in [8] and in [10] was inactive. Further, in test [7], the Potency entry was “inactive”.
`O=C(CCCN1CCC(n2c(=O)[nH]c3ccccc32)CC1)c1ccc(F)cc1`: the outcome in test [8] and in [10] was inactive. Moreover, the Potency entry in [7] is “inactive”.
Consider `CNC(=O)Oc1cccc2ccccc12`, for which the Potency in test [1], in test [3], in test [4], in test [5] and in [6] was > 92 µM (inactive) throughout.
On to `COc1ccc(CN2CCNCC2)c(OC)c1OC`, for which the result in [8] and in test [10] was inactive. In addition, the activity change, negative = inhibition in test [9] (at 17.2 µM (top of the series)) was -8.2% (inactive).
Take `COP(=O)(OC)C(O)C(Cl)(Cl)Cl` (stereo not given): the result in test [8] and in test [10] was inactive.
Regarding `CN(C)C(=S)SSC(=S)N(C)C`, the Potency in [2] is 12.5 µM (active); in test [3], 14.5 µM (active); in test [4], 66.9 µM (active); in [5], 13.2 µM (active); in test [6] it was 8.36 µM (active).
On to `CCCCCCCCC(=O)NCc1ccc(O)c(OC)c1`, for which the outcome in [8] and in test [10] was inactive. Further, the Potency in [7] is 12.6 µM (active). Besides, the activity change, negative = inhibition in [9] (at 38 µM (top of the series)) was 6.44% (inactive).
For the compound `Clc1ccc(CSC(Cn2ccnc2)c2ccc(Cl)cc2Cl)cc1` (stereo not given), the outcome in test [8] was inactive.
Take `O=C(CCl)c1ccc(Cl)cc1Cl`: the Potency in [1] is 47.1 µM (active); in test [2], 0.345 µM (active); in test [4], 47.9 µM (active); in [6], 9.56 µM (active).
Regarding `O=C(O)c1nn(Cc2ccc(Cl)cc2Cl)c2ccccc12`, the result in test [8] was inactive. For the same compound, the Potency result in test [7] was “inactive”. Besides, in test [9] (at 38 µM (top of the series)), the activity change, negative = inhibition was -9.69% (inactive).
`CN1[C@@H]2CC[C@H]1CC(OC(=O)c1cc(Cl)cc(Cl)c1)C2` (stereo not given in full): the result in [8] and in [10] was inactive. Also, the Potency entry in test [7] was “inactive”.
Turning to `COc1ccc(C(=O)N2CCCC2=O)cc1`, the result in test [8] and in test [10] was inactive. For the same compound, the activity change, negative = inhibition was -27.3% (inactive) in test [9] (at 17.2 µM (top of the series)) and 11.8% (inactive) in test [9] (at 38 µM (top of the series)).
Turning to `C[N+]1(C)[C@@H]2CC[C@H]1CC(OC(=O)C(CO)c1ccccc1)C2` (stereo not given in full), the result in test [8] and in [10] was inactive. For the same compound, in test [9] (at 17.2 µM (top of the series)), the activity change, negative = inhibition was -95.4% (active) and -94.2% (active).
